Laboratory results: PubChem BioAssay (NCATS)
“And” between values parts separate entries of the source, which are not always exact repeats. Equal entries are not always repeated. Inconclusive results are not listed. Where a call stands in place of a potency, no number is given. More than one record can exist for a structure, and the calls need not agree. The source made the active and inactive calls. Unless noted, calls follow the shape of the dose curve; as a rule, active = well fitted curve in the direction sought with a large enough effect; inconclusive = small, poorly fitted or top-dose-only effect, or another doubt; inactive = no such curve, though single readings can be large; an effect the other way counts as inactive or inconclusive.

How the values were obtained:
[1] = molecular target: Glutathione peroxidase 1 (Homo sapiens) (UniProt P07203); assay: Primary qHTS Assay for Inhibitors of Recombinant Selenoprotein Glutathione Peroxidase 1 (GPX1) (AID 1845191); also: nearly all actives have a fitted effect of over 65% in size
Glutathione peroxidase 1 (Homo sapiens), sequence (P07203 whole entry, looked up): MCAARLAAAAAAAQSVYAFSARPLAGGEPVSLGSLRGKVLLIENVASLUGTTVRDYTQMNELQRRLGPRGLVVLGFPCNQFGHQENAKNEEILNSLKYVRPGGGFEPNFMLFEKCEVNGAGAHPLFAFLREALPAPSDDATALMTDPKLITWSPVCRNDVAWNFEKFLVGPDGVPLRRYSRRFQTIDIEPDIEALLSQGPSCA
In short: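 NADPH consumption tracked by fluorescence at 340/450 nm between t=0 and t=15 min, room temperature. Final mix: 10 nM GPX1, 100 nM glutathione reductase, 1 mM GSH, 0.5 mM NADPH, 0.5 mM cumene hydroperoxide, 0.01% BSA; 30 min compound–enzyme preincubation.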

[2] = molecular target: Phospholipid hydroperoxide glutathione peroxidase GPX4 (Homo sapiens) (UniProt P36969); assay: Primary qHTS Assay for Inhibitors of Recombinant Selenoprotein Glutathione Peroxidase 4 (GPX4) (AID 1845192); also: nearly all actives have a fitted effect of over 65% in size; also: potency is read from the fitted curve at half-maximal effect
Phospholipid hydroperoxide glutathione peroxidase GPX4 (Homo sapiens), sequence (P36969 whole entry, looked up): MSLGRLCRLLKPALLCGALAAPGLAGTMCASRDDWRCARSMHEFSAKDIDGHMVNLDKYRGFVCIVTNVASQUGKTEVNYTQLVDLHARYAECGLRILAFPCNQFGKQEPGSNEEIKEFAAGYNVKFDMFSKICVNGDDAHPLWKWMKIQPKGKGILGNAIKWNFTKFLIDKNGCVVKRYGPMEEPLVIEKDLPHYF
In short: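 NADPH consumption followed by fluorescence at 340/450 nm, t=0 and after 15 min at room temperature. Reaction started with cumene hydroperoxide (0.5 mM final) after 30 min compound–GPX4 preincubation; final 200 nM GPX4, 100 nM GR, 1 mM GSH, 0.5 mM NADPH.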

[3] = molecular target: Luciferin 4-monooxygenase (Photinus pyralis) (UniProt P08659); assay: Primary firefly luciferase (FLuc) qHTS assay for identification of artifact compounds. (AID 1845220); also: nearly all actives have a fitted effect of over 60% in size
In short: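 Cell-free, 1536-well qHTS. Buffer pH 7.6 with 0.01% Tween-20 and 0.05% BSA; 10 uM D-luciferin, 10 uM ATP; 10 nM P. pyralis luciferase; luminescence after 5 min.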

[4] = Primary fluorescence-based thiol-reactive (MSTI) qHTS assay for identification of artifact compounds. (AID 1845221); also: nearly all actives have a fitted effect of over 65% in size; also: potency is read from the fitted curve at half-maximal effect
In short: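 qHTS titration of compound; 4 uM MSTI, PBS pH 7.4, 2% DMSO; 1 h RT, dark; fluorescence 525/598 nm; normalized to Acetyl-MSTI and MSTI; 4-parameter Hill fit.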

[5] = system: Nanoluciferase (engineered Oplophorus gracilirostris luciferase); assay: Primary Nanoluciferase (NLuc) qHTS assay for identification of artifact compounds. (AID 1845222); also: series mostly up to about 54 µM
In short: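 Compounds are pinned into diluted (1:55) conditioned medium of NLuc-expressing S16 cells and held 15 min at room temperature protected from light. Nano-Glo substrate follows, and luminescence is read 5 min later.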

[6] = Primary redox qHTS assay for identification of artifact compounds. (AID 1845223)
In short: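 Redox-cycling detection via DTT (250 uM final) oxidation coupled to Amplex Red (25 uM)/HRP (250 mU/mL) in HBSS. 15 min preincubation plus 30 min after DTT, room temperature. Ex/Em 525/598 nm; 4-parameter Hill fit against DMSO and 10 uM DA3003.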

[7] = qHTS drug screen for cell cycle checkpoint inhibitors in PARPi-resistant BRCA-mutant ovarian cancer cell lines. (AID 1963452; calls by dose curve; also: potency is read from the fitted curve at half-maximal effect); settings: PEO1/OlaR viability, CellTiter-Glo luminescence, 96 h; for Z-AUC: stronger effect = lower value
In short: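 PEO1, PEO4 and PEO1/OlaR ovarian cancer cells, 600 per well, exposed 96 h at 37C to a dilution series. Viability read by CellTiter-Glo luminescence, normalized to DMSO and empty wells; activity summarized as Z-AUC.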

[8] = measured here: PEO1 parental Z-AUC

CO[C@@H]1COCC[C@@H]1N[C@@H]1CC[C@@](C(=O)N2CCc3ncc(C(F)(F)F)cc3C2)(C(C)C)C1
Potency [1]: inactive
Potency [2]: inactive
Potency [3]: inactive
Potency [4]: inactive
Potency [5]: inactive
Potency [6]: inactive
Z-AUC [7]: 0.278 (inactive)
Z-AUC [7, 8]: 1.21
Z-AUC ([7]; measured here: PEO4 Z-AUC): 1.12

CN1CC[C@@H](NC(=O)Nc2ccc(C#N)cc2)C[C@@H]1c1nc2ccccc2[nH]1
Potency [1]: inactive
Potency [2]: inactive
Potency [3]: inactive
Potency [4]: inactive
Potency [5]: inactive
Potency [6]: inactive
Z-AUC [7]: -0.312 (inactive)
Z-AUC [7, 8]: 0.0879
Z-AUC ([7]; measured here: PEO4 Z-AUC): -1.25

O=C(O)C[C@H](O)C[C@H](O)/C=C/c1c(C2CC2)nc2ccccc2c1-c1ccc(F)cc1
Potency [1]: inactive
Potency [2]: inactive and 22.4 µM (active)
Potency [3]: inactive
Potency [4]: inactive
Potency [5]: inactive
Potency [6]: inactive
Z-AUC [7]: -0.947 (inactive)
Z-AUC [7, 8]: -0.553
Z-AUC ([7]; measured here: PEO4 Z-AUC): -1.48

CCOC(=O)[C@H]1O[C@@H]1C(=O)N[C@@H](CC(C)C)C(=O)NCCC(C)C
Potency [1]: inactive
Potency [2]: inactive
Potency [3]: inactive
Potency [4]: inactive
Potency [5]: inactive
Potency [6]: inactive
Z-AUC [7]: -0.23 (inactive)
Z-AUC [7, 8]: 0.731
Z-AUC ([7]; measured here: PEO4 Z-AUC): 0.891

CC(C)Nc1cc(-c2c[nH]c(C(=O)N[C@H](CO)c3cccc(Cl)c3)c2)c(Cl)cn1
Potency [1]: inactive
Potency [2]: inactive
Potency [3]: inactive
Potency [4]: inactive
Potency [5]: inactive
Potency [6]: inactive
Potency [7]: 8.71 µM (active)
Z-AUC [7, 8]: -1.89
Z-AUC ([7]; measured here: PEO4 Z-AUC): -1.82

O=C(NC[C@H](O)CN1CCc2ccccc2C1)c1cc(NC2COC2)ncn1
Potency [1]: inactive
Potency [2]: inactive
Potency [3]: inactive
Potency [4]: inactive
Potency [5]: inactive
Z-AUC [7]: 0.421 (inactive)
Z-AUC [7, 8]: 0.62
Z-AUC ([7]; measured here: PEO4 Z-AUC): 0.347

CCN(c1cc(C#CCN2CCOCC2)cc(C(=O)NCc2c(C)cc(C)[nH]c2=O)c1C)C1CCC(N(C)CCOC)CC1 (stereo unspecified)
Potency [1]: inactive
Potency [2]: inactive
Potency [3]: inactive
Potency [4]: inactive
Potency [5]: inactive
Z-AUC [7]: 0.159 (inactive)
Z-AUC [7, 8]: 1.88
Z-AUC ([7]; measured here: PEO4 Z-AUC): 1.36

CNC(=O)O[C@H]1COc2ccc(N3CCN(C4COC4)CC3)cc2[C@@H]1NC(=O)c1ccc(F)cc1
Potency [1]: inactive
Potency [2]: inactive
Potency [3]: inactive
Potency [4]: inactive
Potency [6]: inactive

CC1(C)C(=O)C(C)(C)c2cc(C(=O)Nc3ccc(C(=O)O)cc3)ccc21
Potency [1]: inactive
Potency [2]: inactive
Potency [3]: inactive
Potency [4]: inactive
Potency [6]: inactive

CCS(=O)(=O)N1CCC([C@@H](C)n2c(C)c(C(=O)NCc3c(OC)cc(C)[nH]c3=O)c3ccccc32)CC1
Potency [1]: inactive
Potency [2]: inactive
Potency [3]: inactive
Potency [4]: inactive
Potency [5]: inactive
Z-AUC [7]: -0.188 (inactive)
Z-AUC [7, 8]: 0.682
Z-AUC ([7]; measured here: PEO4 Z-AUC): -0.124

OC[C@H]1O[C@@H](OC(CCCCc2ccc(O)cc2)CCc2ccc(O)cc2)[C@H](O[C@@H]2OC[C@](O)(CO)[C@H]2O)[C@@H](O)[C@@H]1O (stereo partly specified)
Potency [1]: inactive
Potency [2]: inactive
Potency [3]: inactive
Potency [4]: inactive
Potency [6]: inactive

NS(=O)(=O)OC[C@@H]1C[C@@H](n2ccc3c(N[C@H]4CCc5ccccc54)ncnc32)C[C@@H]1O
Potency [1]: inactive
Potency [2]: inactive
Potency [3]: inactive
Potency [4]: inactive
Potency [5]: inactive
Potency [7]: 0.347 µM (active)
Z-AUC [7, 8]: -1.6
Z-AUC ([7]; measured here: PEO4 Z-AUC): -1.88

COc1cc(C[C@H]2COC(=O)[C@@H]2Cc2ccc(O)c(OC)c2)ccc1O
Potency [1]: inactive
Potency [2]: inactive
Potency [3]: inactive
Potency [4]: 14.7 µM (active)
Potency [6]: inactive

O=C(Nc1cccnn1)N1CCC(=Cc2cccc(Oc3ccc(C(F)(F)F)cn3)c2)CC1
Potency [1]: inactive
Potency [2]: inactive
Potency [3]: inactive
Potency [4]: inactive
Potency [5]: inactive
Z-AUC [7]: -0.753 (inactive)
Z-AUC [7, 8]: -0.539
Z-AUC ([7]; measured here: PEO4 Z-AUC): -0.803

Cc1c(-c2ccnn2C)cc(C(=O)NCc2ccc(S(C)(=O)=O)cn2)c(=O)n1-c1cccc(C(F)(F)F)c1
Potency [1]: inactive
Potency [2]: inactive and 12.8 µM (active)
Potency [3]: inactive
Potency [4]: inactive
Potency [5]: inactive
Z-AUC [7]: -0.519 (inactive)
Z-AUC [7, 8]: -0.353
Z-AUC ([7]; measured here: PEO4 Z-AUC): -0.364

COc1ccc(C)c2sc(NC(=O)c3ccncc3)nc12
Potency [1]: inactive
Potency [2]: inactive
Potency [3]: inactive
Potency [4]: inactive
Potency [6]: inactive

CC1=CCC2C(C)(CO)CCCC2(CO)C1CO (stereo unspecified)
Potency [1]: inactive
Potency [2]: inactive
Potency [3]: inactive
Potency [4]: 13.4 µM (active)
Potency [6]: inactive

CN(C)C/C=C/C(=O)Nc1ccc(C(=O)Nc2cccc(Nc3ncc(Cl)c(-c4c[nH]c5ccccc45)n3)c2)cc1
Potency [1]: inactive
Potency [2]: inactive
Potency [3]: inactive
Potency [4]: inactive
Potency [5]: inactive
Z-AUC [7]: -2.19 (inactive)
Z-AUC [7, 8]: -3.23
Z-AUC ([7]; measured here: PEO4 Z-AUC): -2.66

C(#Cc1cccc(CN2CCOCC2)c1)CCN1CCCCC1
Potency [1]: inactive
Potency [2]: inactive
Potency [3]: inactive
Potency [4]: inactive
Potency [6]: inactive
